Data on 39 molecules can be found in PubChem BioAssay (EPA / NIEHS).

Results filed as inconclusive are left out. Activity calls are given as the source filed them. How the source made its calls, unless noted: active means hit-call score of the fitted dose curve at least 0.9, where 1 is the maximum; inconclusive means response in the unintended direction; inactive means score below 0.9.

Experiment [1] is described as follows: CCTE_Harrill_HTTr_CellCount_MCF7: CCTE's Cell Proliferation Assessment for the High-Throughput Transcriptomics (HTTr) Platform, Harrill Lab (AID 2284012).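 Further: cells exposed to compound for six hours; intended direction is loss of nuclei count meaning fewer cells.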 An outline of the steps:
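Cell count served as viability reporter: loss of Hoechst-stained nuclei, counted by high content imaging, marks decreased growth or survival. Exposure was 6 h in MCF-7 cells across eight concentrations, with DMSO as baseline.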

The target of experiment [2] is Estrogen receptor (Homo sapiens) (UniProt P03372). The experiment in a line: CCTE_Deisenroth_AIME_96WELL_LUC_Active: CCTE's 96-well Estrogen Receptor Transactivation Assay with AIME metabolic competence (ERTA luciferase; metabolism positive), Deisenroth Lab (AID 2284023). An outline of the steps:
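Metabolism-positive mode: induced rat hepatic S9 in alginate microspheres conditions test solutions (0.002 - 200 uM, 10 points) for 2 hours. VM7Luc4E2 ER luciferase reporter cells then exposed 24 h; positive-direction fit against 17beta-estradiol, n=4 typical.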

Experiment [3] shares this target. Put plainly: CCTE_Deisenroth_AIME_96WELL_LUC_Inactive: CCTE's 96-well Estrogen Receptor Transactivation Assay without AIME metabolic competence (ERTA luciferase; metabolism negative), Deisenroth Lab (AID 2284025). A digest of the protocol:
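Metabolism-negative arm: chemicals (0.002–200 uM, 10 points) incubated 2 h with alginate-water microspheres, then medium moved onto VM7Luc4E2 cells for 24 h luciferase read-out. Positive direction vs 17beta-estradiol; n≥4 experiments.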

Experiment [4] in a line: CCTE_Deisenroth_AIME_96WELL_CTox_Active: Cytotoxicity Assessment (CTOX) in CCTE's 96-well Estrogen Receptor Transactivation Assay with AIME metabolic competence (metabolism positive), Deisenroth Lab (AID 2284028). A digest of the protocol: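 Cytotoxicity in VM7Luc4E2 breast cells after 24 h exposure to medium from a 2 h metabolic pre-incubation with induced rat hepatic S9 in alginate microspheres; fluorescent live-cell protease readout, 10-point series 0.002–200 uM, n=4.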

Experiment [5] in a line: CCTE_Deisenroth_AIME_96WELL_CTox_Inactive: Cytotoxicity Assessment (CTOX) in CCTE's 96-well Estrogen Receptor Transactivation Assay without AIME metabolic competence (metabolism negative), Deisenroth Lab (AID 2284029). An outline of the steps:
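Metabolism-negative mode: alginate-water lids without rat S9, 2 h pre-incubation of 10-point series (0.002 - 200 uM). Conditioned medium on VM7Luc4E2 cells 24 h; loss of fluorescent live-cell protease signal marks cytotoxicity.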

Experiment [6] addresses Estrogen receptor (Homo sapiens) (UniProt P03372). The experiment in a line: CCTE_Deisenroth_AIME_384WELL_LUC_Active: CCTE's 384-well Estrogen Receptor Transactivation Assay with AIME metabolic competence (ERTA luciferase; metabolism positive), Deisenroth Lab (AID 2284030). An outline of the steps:
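In this metabolism-positive format, a 2-hour exposure to alginate-immobilized rat S9 precedes a 24 hour luciferase transactivation readout in VM7Luc4E2 cells. Dosing spans 10 concentrations from 0.002 to 200 uM.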

Experiment [7] can be described thus: CCTE_Shafer_MEA_acute_burst_duration_mean: CCTE's Neural Acute Assay for Mean Burst Duration, Shafer Lab (AID 2284014; active means hit-call score of the fitted dose curve at least 0.9, where 1 is the maximum; inactive means score below 0.9;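 further: hits are decreases in mean burst duration relative to DMSO controls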). A digest of the protocol: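 Mean burst duration was compared between a 40 min baseline and a 40 min recording in the presence of compound (0.03-40 uM, 37 C), giving percent change per well. Cultures were rat cortical neurons at DIV 13 or 15; wells needed ≥10 active electrodes.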

Experiment [8] can be described thus: CCTE_Shafer_MEA_acute_per_burst_spike_number_mean: CCTE's Neural Acute Assay for Average Number of Spikes Per Burst, Shafer Lab (AID 2284015; active means hit-call score of the fitted dose curve at least 0.9, where 1 is the maximum; inactive means score below 0.9). An outline of the steps: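 Read-out: percent change in mean spikes per burst, each well's post-exposure 40-min recording versus its own 40-min baseline. Rat cortical cultures, DIV 13 or 15, compounds 0.03-40 uM; DMSO is negative control, loss-of-signal fitting.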

A short description of experiment [9]: CCTE_Shafer_MEA_acute_interburst_interval_mean: CCTE's Neural Acute Assay for Mean Interburst Interval, Shafer Lab (AID 2284016; active means hit-call score of the fitted dose curve at least 0.9, where 1 is the maximum; inactive means score below 0.9;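 further: percent change of mean interburst interval versus each well's own pre-dose baseline; curves fitted for decrease in interburst interval relative to DMSO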). A digest of the protocol: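 Rat cortical cultures, DIV 13/15; 20 min equilibration, 40 min baseline, compound 0.03-40 uM, 40 min re-recording, 37 C. Spikes detected at 8x rms noise (300-5000 Hz band-pass). Endpoint: % change in interburst interval, fitted in loss direction vs DMSO.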

Experiment [10] in a line: CCTE_Shafer_MEA_acute_burst_percentage_mean: CCTE's Neural Acute Assay for Percentage of Spikes in a Burst, Shafer Lab (AID 2284017; active means hit-call score of the fitted dose curve at least 0.9, where 1 is the maximum; inactive means score below 0.9;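 on AC50: curve fitted for loss of signal so potency reflects decreased burst percentage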). A digest of the protocol:
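Rat cortical cultures, DIV 13/15, 37 C. Spikes detected at 8x rms noise (300-5000 Hz band-pass). Burst spikes/total spikes averaged across electrodes per well; % change post- vs pre-treatment (40 min each), loss-of-signal fit vs DMSO.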

The nature of experiment [11]: CCTE_Shafer_MEA_acute_burst_percentage_std: CCTE's Neural Acute Assay for Standard Deviation of Burst Percentage, Shafer Lab (AID 2284018; active means hit-call score of the fitted dose curve at least 0.9, where 1 is the maximum; inactive means score below 0.9;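 further: fitted in the negative direction so actives lower burst percentage SD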). A digest of the protocol:
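Value is percent change from baseline in the across-electrode SD of spikes-in-bursts percentage, wells with >/= 10 active electrodes. Acute 40-min exposure to 0.03-40 uM on DIV 13 or 15 rat cortical cultures, recorded at 37 C after 40-min baseline.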

Experiment [12] is described as follows: CCTE_Shafer_MEA_acute_per_network_burst_spike_number_mean: CCTE's Neural Acute Assay for Average Number of Spikes in a Network Burst, Shafer Lab (AID 2284019; active means hit-call score of the fitted dose curve at least 0.9, where 1 is the maximum; inactive means score below 0.9). A digest of the protocol: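 Percent change from baseline in mean spikes per network burst, spikes detected at 8x rms noise. Each compound at 0.03-40 uM in at least three wells of rat cortical cultures, recorded 40 min before and 40 min during exposure.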

Experiment [13] in a line: CCTE_Shafer_MEA_acute_per_network_burst_spike_number_std: CCTE's Neural Acute Assay for Standard Deviation of Number of Spikes in a Network Burst, Shafer Lab (AID 2284020; active means hit-call score of the fitted dose curve at least 0.9, where 1 is the maximum; inactive means score below 0.9;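 further: fitted for decrease in spike-number SD versus DMSO so actives lower it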). An outline of the steps:
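Endpoint: percent change from 40 min baseline in standard deviation of spikes per network burst, after 40 min compound exposure (0.03-40 uM, 37 C). Cortical rat neurons on MEA at DIV 13 or 15; spikes detected at 8x rms noise, 300-5000 Hz band-pass.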

A short description of experiment [14]: CCTE_Shafer_MEA_acute_per_network_burst_electrodes_number_mean: CCTE's Neural Acute Assay for Mean Number of Electrodes in a Network Burst, Shafer Lab (AID 2284021; active means hit-call score of the fitted dose curve at least 0.9, where 1 is the maximum; inactive means score below 0.9;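 further: curves fitted for decreases only so hits reduce electrodes per burst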). An outline of the steps:
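Cultures of rat cortex neurons were exposed on DIV 13 or 15 to compounds at 0.03-40 uM in at least three wells each. Activity over 40 min before and 40 min after exposure at 37 C gave the percent change in electrodes per network burst.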

Experiment [15] is described as follows: CCTE_Shafer_MEA_acute_network_burst_percentage: CCTE's Neural Acute Assay for Percentage of Network Bursts, Shafer Lab (AID 2284022; active means hit-call score of the fitted dose curve at least 0.9, where 1 is the maximum; inactive means score below 0.9;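 further: curves fitted for loss so actives lower network burst percentage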). An outline of the steps:
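Cortical neurons from rat were grown over microelectrode arrays and used on day 13 or 15 in vitro. Wells with at least 10 active electrodes received test chemical at 0.03-40 uM. Activity during 40 min of exposure was compared with the preceding 40-min baseline.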

Experiment [16] in a line: CCTE_Shafer_MEA_acute_cross_correlation_area: CCTE's Neural Acute Assay for Area of Cross Correlation, Shafer Lab (AID 2284024; active means hit-call score of the fitted dose curve at least 0.9, where 1 is the maximum; inactive means score below 0.9;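 further: area under pooled inter-electrode spike cross-correlation near zero lag as percent change from own baseline; curves fitted for loss of cross-correlation area so actives lower synchrony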;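 on outcome: rat primary cortical neuron networks on 48-well MEA at DIV 13 or 15 with 40 min exposure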). A digest of the protocol: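 Acute exposure of mature rat cortical networks (day 13 or 15 post-plating) to 0.03-40 uM compound. Spontaneous spiking on MEA, 40 min pre- and post-dose at 37 C.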
Experiment [17] in a line: CCTE_Shafer_MEA_acute_cross_correlation_HWHM: CCTE's Neural Acute Assay for Cross Correlation at Half Width at Half Maximum, Shafer Lab (AID 2284026; active means hit-call score of the fitted dose curve at least 0.9, where 1 is the maximum; inactive means score below 0.9;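 further: hits are a decrease in cross-correlogram half width relative to DMSO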;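 on outcome: spontaneous network firing of rat primary cortical neurons on multiwell microelectrode arrays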). A digest of the protocol: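 Primary cortex (rat), MEA, DIV 13/15; compound 0.03-40 uM; 40 min pre + 40 min post at 37 C; spike threshold 8x rms; wells need ≥10 active electrodes; endpoint = % change in cross-correlogram HWHM vs baseline, DMSO negative control.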

Experiment [18] in a line: CCTE_Shafer_MEA_acute_synchrony_index: CCTE's Neural Acute Assay for Synchrony, Shafer Lab (AID 2284027; active means hit-call score of the fitted dose curve at least 0.9, where 1 is the maximum; inactive means score below 0.9;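 further: network synchrony index of spontaneous spiking in primary rat cortical neurons on MEAs; fitted for loss of signal so actives lower synchrony relative to DMSO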). An outline of the steps: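 Plates equilibrated 20 min at 37 C, baseline recorded 40 min, compound (0.03-40 uM) added, then 40 min more recorded. Cells: primary rat cortical neurons, DIV 13 or 15. Per-well synchrony index change analysed in negative direction against DMSO.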

Experiment [19] can be described thus: CCTE_Shafer_MEA_dev_firing_rate_mean: CCTE's Neural Network Formation Assay for Mean Firing Rate, Shafer Lab (AID 2284031; active means hit-call score of the fitted dose curve at least 0.9, where 1 is the maximum; inactive means score below 0.9). A digest of the protocol: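 Steps: seed rat cortical cells (1.5 x 10^5/well) with laminin on PEI-coated MEA; dose day 0; record DIV 5/7/9/12, full media and compound exchange after DIV 5 and 9 recordings; compute well-mean firing rate AUC.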

The nature of experiment [20]: CCTE_Shafer_MEA_dev_per_burst_spike_percent: CCTE's Neural Network Formation Assay for Percent of Spikes in a Burst, Shafer Lab (AID 2284032; active means hit-call score of the fitted dose curve at least 0.9, where 1 is the maximum; inactive means score below 0.9). A digest of the protocol:
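Value is trapezoidal AUC over recordings on days 5, 7, 9 and 12 of the well-mean fraction of spikes falling in single-electrode bursts; rat cortical cultures exposed continuously from plating, treatment renewed DIV 5 and 9, fitted downward against DMSO.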

Chain of Estrogen receptor (Homo sapiens) (P03372 whole entry, looked up): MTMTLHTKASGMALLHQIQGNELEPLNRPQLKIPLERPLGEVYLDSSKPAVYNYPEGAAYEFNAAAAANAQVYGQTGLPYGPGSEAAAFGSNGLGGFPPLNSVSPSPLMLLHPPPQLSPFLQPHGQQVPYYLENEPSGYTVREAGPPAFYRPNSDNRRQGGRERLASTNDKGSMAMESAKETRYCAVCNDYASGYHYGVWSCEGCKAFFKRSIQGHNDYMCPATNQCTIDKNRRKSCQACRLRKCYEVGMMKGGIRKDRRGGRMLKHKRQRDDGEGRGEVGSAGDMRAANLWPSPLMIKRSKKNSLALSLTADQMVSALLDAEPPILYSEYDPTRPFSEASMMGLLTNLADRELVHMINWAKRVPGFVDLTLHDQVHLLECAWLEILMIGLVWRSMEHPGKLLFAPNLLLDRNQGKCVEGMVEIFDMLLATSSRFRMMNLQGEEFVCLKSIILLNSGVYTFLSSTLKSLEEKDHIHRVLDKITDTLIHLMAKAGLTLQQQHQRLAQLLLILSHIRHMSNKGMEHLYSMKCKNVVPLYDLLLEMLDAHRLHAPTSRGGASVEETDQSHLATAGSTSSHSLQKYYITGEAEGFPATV

For `CCCCC(C=O)CC` (stereo unspecified), in experiment [1], the outcome was inactive. Still for that read-out and setting: as for `CC(=O)c1ccccc1O`, the entry is “inactive”; as for `CN(C)c1ccc2nc3ccc(=[N+](C)C)cc-3sc2c1`, “inactive”; as for `CCCCCCC=O`, “inactive”. Take `CC(=O)CCC1=C(C)CCCC1(C)C`: the molecule was called inactive in [1]. On the same count and under the same terms, then `CCC(C)c1ccccc1` (stereo unspecified), with “inactive”.

In the case of `CC(C)(C)NC(=O)[C@H]1CC[C@H]2[C@@H]3CC[C@H]4NC(=O)C=C[C@]4(C)[C@H]3CC[C@]12C`, the molecule was called inactive in [1]. On the same count and under the same terms, as for `CC(C=O)c1ccccc1` (stereo unspecified), the entry is “inactive”; as for `CC(=O)c1ccc(S(=O)(=O)NC(=O)NC2CCCCC2)cc1`, “inactive”. Turning to `N#Cc1ccc(C2CCCc3cncn32)cc1` (stereo unspecified), the molecule was classed as inactive in [1]. Still for that read-out and setting: then `O=C(O)CCCC(=O)O`, with “inactive”; and `Nc1ncnc2nc[nH]c12`, with “inactive”; and `Oc1ccc(-c2ccccc2)c(Cl)c1`, with “inactive”. On the same count and under the same terms, as for `COc1cc(O)c(C(=O)c2ccccc2)cc1S(=O)(=O)O`, the entry is “inactive”; as for `CC(C)OC(=O)c1ccccc1`, “inactive”.

Turning to `CCCc1ccc(O)c(OC)c1`, the call in experiment [1] was inactive. Same read-out and setting: as for `CC(=O)OCC=C(C)C`, the entry is “inactive”; as for `C=C[C@@]1(C)CC(=O)[C@]2(O)[C@@]3(C)[C@@H](O)CCC(C)(C)[C@@H]3[C@H](O)[C@H](OC(C)=O)[C@@]2(C)O1`, “inactive”. The same measure, in the same setting: then `CCCCCCCO`, with “inactive”; and `Cc1ccc(C)c(OCCCC(C)(C)C(=O)O)c1`, with “inactive”; and `CCCCOCC(C)O` (stereo unspecified), with “inactive”.

As for `CCC(C)C(=O)OC` (stereo unspecified), the outcome in experiment [1] was inactive. The same measure, in the same setting: as for `O=C(O[C@@H]1Cc2c(O)cc(O)cc2O[C@@H]1c1cc(O)c(O)c(O)c1)c1cc(O)c(O)c(O)c1`, the entry is “inactive”; as for `CC(C)[N+](C)(CCOC(=O)C1c2ccccc2Oc2ccccc21)C(C)C`, “inactive”. On the same count and under the same terms, then `CC(=O)OCCc1ccccc1`, with “inactive”; and `CC(=O)OC1CCCCC1C(C)(C)C` (stereo unspecified), with “inactive”. The same measure, in the same setting: then `CC(C)(O)Cc1ccccc1`, with “inactive”. Regarding `COC(=O)C=Cc1ccccc1`, the call in experiment [1] was inactive. On the same count and under the same terms, as for `Fc1ccc(Br)cc1`, the entry is “inactive”; as for `O=C(OCc1ccccc1)c1ccc(O)cc1`, “inactive”; as for `CC1=CCC(C(C)C)C=C1` (stereo unspecified), “inactive”. The same measure, in the same setting: then `C=C(C)[C@@H]1CC=C(C)CC1`, with “inactive”; and `CC(=O)CCC=C(C)C`, with “inactive”; and `c1ccc2cnccc2c1`, with “inactive”. For the molecule `C=CCCCCCCCCC=O`, in [1], the outcome was inactive. In the case of `COc1ccc(-c2coc3cc(O)cc(O)c3c2=O)cc1`, the call in experiment [1] was inactive. Also, the AC50 in experiment [2] was 2.14 µM (active); in experiment [3], 0.971 µM (active); in experiment [4], 75.9 µM (active); in [5], 156 µM (active). `CC(=O)OCc1ccccc1`: the outcome in experiment [1] and in experiment [6] was inactive. Regarding `Cc1c(C(=O)c2c[nH]n(C)c2=O)ccc(S(C)(=O)=O)c1C1=NOCC1`, the call in experiment [1], in [7], in experiment [8], in experiment [9], in [10] and in experiment [11] was inactive. The result in experiment [12], in experiment [13], in experiment [14], in experiment [15], in experiment [16] and in [17] was inactive. Also, the result in [18], in experiment [19] and in experiment [20] was inactive. Regarding `c1ccc(Nc2cccc3ccccc23)cc1`, the AC50 is 15 µM (active) in [7]; 5.6 µM (active) in [8]; 11.7 µM (active) in experiment [9]; 4.86 µM (active) in experiment [10]; 1.86 µM (active) in [13]; 27.8 µM (active) in experiment [15]. Besides, the AC50 in experiment [2] is 17.7 µM (active); in experiment [16], 0.465 µM (active); in experiment [3] it was 12.7 µM (active); in experiment [17] it was 5.12 µM (active); in experiment [18] it was 8.24 µM (active). In addition, the result in [11], in [12] and in experiment [14] was inactive.
